# This is a sample that favours compounds with a hit; in the whole collection about 8% have one here.
# KB-V1 cytotox: kills drug-selected multidrug resistant KB-V1 cells; KB-V1 MDR cells viability, CellTiter-Glo, 72 h; Potency, µM (doses to about 46.1 µM), usual class: cytotoxic; actives 3.4% (n = 400,000); AID 1347076; note: % is set by controls: 0 for no effect and ±100 for the full control effect; nearly all actives have a fitted effect of over 60% in size
#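 qHTS viability screen in drug-selected KB-V1 MDR cells: 72 h compound treatment at 37 degrees C, ATP luminescence end point.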
# KB-3-1 cytotox: kills parental KB-3-1 adenocarcinoma cells; actives 1.4% (n = 400,000); KB-3-1 viability, CellTiter-Glo ATP luminescence, 72 h; AID 1347075; Potency, µM (series often up to 46.1 µM), most hits filed as cytotoxic; note: % is set by controls: 0 for no effect and ±100 for the full control effect; nearly all actives have a fitted effect of over 60% in size
#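 Screening of KB-3-1 cells (DMEM, 10% FBS, phenol-red free) ran from lowest to highest compound concentration; after 72 h at 37 °C viability was read luminescently and curves fitted.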
# HT1080 IDH1KD tx: kills HT-1080 cells with IDH1 knockdown | HT-1080 IDH1 knockdown viability, ATP luminescence, 48 h | Potency, µM (top dose mostly 46.1 µM), without a hit: at the highest dose activity, negative = toxicity, most hits filed as cytotoxic | actives 2% (n = 360,000) | AID 686971;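 note: 0% = DMSO wells and -100% = cell-free medium wells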
#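 Assay cells: HT-1080 with IDH1 knockdown, 750 per well, RPMI/5% FBS. Exposure: 48 h at 37 °C following 2 h pre-incubation. Read: CellTiter-Glo luminescence; fitted concentration-response, curve class assigned.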
# MCF10A rerep: induces DNA re-replication in MCF 10a normal breast cells; Potency, µM (highest dose often 46.1 µM), for inactives: top-dose activity, positive = re-replication, usual class: activators; MCF 10A DNA re-replication, Hoechst nuclear intensity, 48 h; actives 2.9% (n = 350,000); note: % of control where 0% means no effect; nearly all actives have a fitted effect of over 50% in size
# SW480 rerep: DNA re-replication induction in SW480 cells | SW480 DNA re-replication, Hoechst DNA content imaging, 48 h | Potency, µM (series often up to 46.1 µM), without a hit: top-dose re-replication activation, usual class: activators | actives 1.8% (n = 340,000) | AID 624297; note: % of control where 0% means no effect; nearly all actives have a fitted effect of over 55% in size
#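 250 cells/well; 23 nL cpd via pin tool; 48 hr, 37 C, 5% CO2; Hoechst 40 min; imager read of total nuclear intensity, ex 405/em 500-530 nm.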
# HT1080-NT tox: kills 2HG-producing HT-1080-NT fibrosarcoma cells; HT-1080-NT fibrosarcoma viability, CellTiter-Glo ATP luminescence, 48 h; Potency, µM (highest dose often 46.1 µM), without a hit: at the top dose activity, negative = less viability, most hits filed as cytotoxic; actives 1.6% (n = 360,000);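 note: NT is the 2HG producing partner of a matched IDH1 knockdown line; 0% = DMSO-treated cells and -100% = media-only wells without cells; nearly all actives have a fitted effect of over 55% in size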
#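 750 cells/well, RPMI + 5% FBS; 2 h settle, compound pin-transfer, 48 h at 37 degrees C. CellTiter-Glo 10 min RT, luminescence. Normalized to DMSO and media-only wells.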
# The depositor's hits bear a star; i = inactive; ? = inconclusive; · = no result given; [ ] = remark or other dose. Calls come from the whole dose curve; as a rule, active = well fitted curve in the direction sought with a large enough effect; inconclusive = small, poorly fitted or top-dose-only effect, or another doubt; inactive = no such curve, though single readings can be large; an effect the other way counts as inactive or inconclusive. Potency is the fitted concentration of half-maximal effect.
SMILES,KB-V1 cytotox,KB-3-1 cytotox,HT1080 IDH1KD tx,MCF10A rerep,SW480 rerep,HT1080-NT tox
COC(=O)c1ccc2c(=O)n(CCCCCC(=O)N3CCN(c4cc(Cl)ccc4C)CC3)c(=O)[nH]c2c1,i,i,·,·,·,·
O=C(CSc1cccc2cccnc12)OCC(=O)c1ccc(Br)cc1,?,i,-6%,?,-2%,-13%
C(=C\c1cnc2ccccc2n1)/c1ccc2c(c1)OCO2,i,?,·,·,·,·
COc1cc(NC(=O)c2ccccc2-c2ccccc2)cc(OC)c1,12µM*,i,2%,-2%,-242%,5%
Cc1ccc(F)c([C@H]2[C@@H]3C=CCC[C@@]3(C)C(=O)N2Cc2ccccc2)c1,i,i,-3%,23µM*,-4%,-4%
CC(=O)Nc1nc(-c2ccc3c(c2)CCN3S(C)(=O)=O)cs1,i,i,-3%,-46%,?,-1%
Cc1ccc(CSc2nc3ccc(NC(=O)C(C)C)cc3s2)cc1,i,i,·,·,·,·
O=[N+]([O-])c1ccc(-c2nnc(-c3ccccc3)c(N3CCOCC3)n2)cc1,12µM*,i,3%,6%,-5%,3%
COc1ccc(/C(O)=C/C(=O)C(=O)Nc2c(C)n(C)n(-c3ccccc3)c2=O)cc1,16µM*,i,0%,?,-9%,-24%
FC(F)(F)c1cc(CO[C@@H]2CCCN[C@@H]2c2ccccc2)cc(C(F)(F)F)c1,i,i,23µM*,?,?,?
CCOC(=O)C1=C(C)N(C)C(C)=C(C(=O)OCC)C1c1ccc(Cl)cc1,?,i,23µM*,23µM*,?,?
O=C(OCc1cn(Cc2ccccc2)nn1)c1ccccc1,i,i,-1%,2%,-5%,0%
CC(C)(C)N(Cc1ccccc1)C(=O)COC(=O)c1ccccc1SCC(=O)N1CCCC1,21µM*,i,-1%,-16%,-22%,-6%
O=C1C(=O)N(C2CCN(S(=O)(=O)c3ccccc3)CC2)CCN1Cc1ccccc1,i,i,·,·,·,·
Cc1cc2cc(CNC(=S)NCc3ccccc3)ccc2n1C,i,i,-14%,13%,-3%,?
O=S(=O)(/C(=C/c1ccc(C(F)(F)F)cc1)c1nc2ccccc2[nH]1)c1ccccc1,i,5.2µM*,4.6µM*,?,?,2.6µM*
Brc1cccc[n+]1CCCC[n+]1ccccc1Br,i,i,·,·,·,·
CCn1nc(C)c2c(-c3ccccc3)cc(=O)n(C(C)C(=O)NCCC(C)C)c21 (stereo not given),i,i,·,·,·,·
CO/N=C(/CNC(=O)c1cccc(Cl)c1)c1ccc(Cl)cc1,23µM*,i,-30%,-2%,-125%,-4%
N#CC1=C(N)Oc2ccc3ccccc3c2C1c1cccnc1 (stereo not given),5.2µM*,?,?,1.6µM*,4.6µM*,8.2µM*
COc1cc(-c2ccc3ncnc(NCc4ccc(C)o4)c3c2)cc(OC)c1OC,i,?,·,·,·,·
CC(=O)Nc1ccc(S(=O)(=O)NCCSCc2c(Cl)cccc2Cl)cc1,5.8µM*,9.2µM*,?,23µM*,6%,-16%
Nc1c2c(nc3ccc(Br)cc13)N(c1ccccc1)CC2,?,i,?,15µM*,15µM*,?
CCOc1ccc(NC(=O)CN2CCN(c3ccc(Cl)cc3)CC2)cc1,i,i,·,·,·,·
Cc1ccc(SCC(=O)OCC(=O)NCCNC(=O)COC(=O)CSc2ccc(C)c(C)c2)cc1C,i,0.0052µM*,3%,13%,-1%,2%
SMILES,KB-V1 cytotox,KB-3-1 cytotox,HT1080 IDH1KD tx,MCF10A rerep,SW480 rerep,HT1080-NT tox
COc1cccc(C(=O)Nc2nc(-c3ccc4c(c3)OCO4)cs2)c1,?,i,1%,16µM*,11%,-4%
CCOC(=O)CSC1=C(C#N)C(c2ccc(C)s2)CC(=O)N1 (stereo not given),1.8µM*,5.2µM*,1.8µM*,?,5%,0.71µM*
S=C(NCCN(C1CCCCC1)C1CCCC1)Nc1cccc(Cl)c1,?,?,16µM*,?,?,16µM*
NC(=S)N=Nc1c(O)n(Cc2ccccc2)c2ccccc12,i,i,-23%,15%,-7%,-21%
Cc1cccc(N2C(=O)CS(=O)(=O)C23C(=O)N(C)c2ccccc23)c1 (stereo not given),?,i,·,·,·,·
Cc1cc(C)c(Cn2c(=O)n(Cc3ccccc3)c(=O)c3c(C)c(C)sc32)c(C)c1,i,i,·,·,·,·
Cc1ccc(C(=O)N2CCc3ccccc32)o1,?,?,-23%,0%,3%,-14%
COc1ccc(NS(=O)(=O)c2ccc(N3CCCCC3)c(NC(=O)C(C)NC(N)=O)c2)cc1 (stereo not given),·,·,-3%,-7%,16%,0%
Cc1nn(-c2ccccc2)c(-n2cccc2)c1C(=O)NCCCN1CCN(c2ccccc2F)CC1,i,i,·,·,·,·
O=[N+]([O-])c1ccc(CSc2nc3ccccc3o2)cc1,i,i,-2%,1%,5%,1%
Cc1cccc(/C=C2/Sc3ccc(C(=O)N4CCOCC4)cc3NC2=O)c1,i,i,0%,?,20%,12%
Oc1cc(Nc2ccncc2)cc2cccnc12,i,i,·,22%,4%,·
COC(=O)c1sc2ccccc2c1-n1cccc1C(=O)C(=O)Nc1ccc(C)cc1,9.2µM*,?,-6%[9.24 µM],0%,-2%,-6%
C/C(=N\NC(=S)NC1CCCCC1)c1ccccc1,i,16µM*,2%,6%,18%,8%
O=Cc1ccc(O)cc1,i,i,·,·,·,·
Cc1ccc(-c2noc(-c3cccnc3N(C)Cc3ccc(Cl)cc3)n2)cc1,i,i,·,·,·,·
CCc1ccc(CNc2nc3nc(C)c(Cc4ccccc4)c(=O)n3[nH]2)cc1,i,i,·,·,·,·

# Screening data: PubChem, National Center for Advancing Translational Sciences (NCATS)
